Screening results as filed in PubChem.
DUX4 inh – DUX4-mediated transcription inhibition. AID 1224904. 293T-iDUX4 ZSCAN4-Gaussia luciferase reporter, 24 h; active compounds read low. activity change, negative = inhibition, % (no concentration beside the values). 0.8% of 37,000 active;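 active = mean inhibition of at least 10% in the main channel, exceeding the control channel by a set limit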
Large screens that a line does not name were inactive; ! = not confirmed by another sample. The sample as a whole holds a higher share of hits than the screen did.

COc1cccc(CN2CCCCN3[C@@H](CO)[C@@H](c4ccc(C#Cc5cccnc5)cc4)[C@@H]3C2)c1	DUX4 inh -36
COc1cccc(C#Cc2ccc3c(c2)[C@@H]2[C@@H](CCN2C(=O)c2ccccc2F)[C@@H](CO)N3)c1	none
OC[C@@H]1[C@@H](c2ccc(C#Cc3ccccc3F)cc2)[C@@H]2CN(CC3CCOCC3)CCCCN12	DUX4 inh -28.1
Cc1ccccc1-c1ccc(C2[C@@H]3CN(S(=O)(=O)c4ccccc4)C[C@H]2N3)cc1 (some centres not stated)	DUX4 inh -50!
CCCNC[C@H]1[C@@H](c2ccc(-c3cccc(C#N)c3)cc2)[C@@H](CO)N1C(C)=O	none
C[C@@H]1CN([C@H](C)CO)C(=O)c2cc(-c3cccc(C(=O)N(C)C)c3)cnc2O[C@H]1CN(C)S(=O)(=O)c1cccc(F)c1	none
C[C@@H]1CN([C@@H](C)CO)C(=O)CCCn2cc(nn2)CO[C@@H]1CN(C)C(=O)Nc1cccc(F)c1	none
COc1cccc(CN2CC3(CCN(C)CC3)c3c([nH]c4cc(OC)ccc34)[C@@H]2CO)c1	none
Cc1ccccc1-c1ccc(C2[C@H]3CNC[C@@H]2N3Cc2ccccn2)cc1 (some centres not stated)	none
CO[C@H]1CN(C)C(=O)c2ccc(NC(=O)c3ccc(F)cc3)cc2OC[C@H](C)N(C)C[C@@H]1C	none
O=C(C[C@H]1CC[C@H]2[C@@H](COC[C@H](O)CN2Cc2ccncc2)O1)NCc1ccccc1Cl	none
C[C@H]1CCCCO[C@H](CN(C)C(=O)C2CCCCC2)[C@@H](C)CN([C@@H](C)CO)C(=O)c2cc(N(C)C)ccc2O1	none
CC=Cc1ccc2n(c1=O)C[C@H]1[C@H](CO)[C@@H](C(=O)NCc3ccc4c(c3)OCO4)[C@@H]2N1C(=O)CC (mixture of isomers)	none
COc1cccc(S(=O)(=O)N2[C@@H]3CNC[C@H]2C3c2ccc(-c3ccccc3C)cc2)c1 (some centres not stated)	none
COc1ccc(C#Cc2ccc3c(c2)[C@@H]2[C@@H](CCN2C(=O)c2ccccc2F)[C@@H](CO)N3)cc1	none
COc1ccc2c3c(n(C)c2c1)[C@H](CO)N(C)CC31CN(C(=O)c2ccccc2F)C1	DUX4 inh -32
COc1ccc2c3c([nH]c2c1)[C@@H](CO)N(Cc1ccccc1Cl)CC31CCN(C(=O)C2CC2)CC1	DUX4 inh -21
O=C(C[C@@H]1C=C[C@H](NC(=O)CC2CC2)[C@@H](CO)O1)NCC(F)(F)F	none
CS(=O)(=O)N1CCCCN2[C@H](CO)[C@@H](c3ccc(-c4cccc(C#N)c4)cc3)[C@H]2C1	none
N#C[C@@H]1[C@@H](c2ccccc2-c2cccc(F)c2)[C@@H](CO)N1C(=O)NC1CCCCC1	DUX4 inh -29.2
COc1ccc2c3c(n(C)c2c1)[C@@H](CO)N(C)CC31CCN(S(C)(=O)=O)CC1	none
C[C@@H]1CN([C@H](C)CO)C(=O)c2cc(/C=C/c3ccccc3)cnc2O[C@@H]1CN(C)C(=O)c1ccc2c(c1)OCO2	none
COCC(=O)N1CC[C@@H]2[C@H](CO)Nc3ccc(-c4ccc(C(=O)N(C)C)cc4)cc3[C@@H]21	none
COc1ccccc1-c1ccc([C@H]2[C@H](CO)N(C(C)=O)C23CN(C(C)=O)C3)cc1	none
COCC(=O)Nc1ccc2c(c1)C(=O)N(C)[C@H]1CC[C@@H](CC(=O)NC3Cc4ccccc4C3)O[C@@H]1CO2	none
COc1ccc(C#Cc2ccc([C@H]3[C@H]4CN(C(=O)Nc5ccccc5F)CCCCN4[C@H]3CO)cc2)cc1	none
COc1cccc(-c2ccc([C@H]3[C@@H](CO)N4C(=O)CN(C(=O)CN5CCOCC5)C[C@@H]34)cc2)c1	none
CC(=O)N1CCCCN2[C@H](CO)[C@@H](c3ccc(C#Cc4ccccc4F)cc3)[C@H]2C1	none
OC[C@H]1[C@@H](c2ccc(-c3cccc(F)c3)cc2)[C@H]2CN(CCC(F)(F)F)CCCCN21	DUX4 inh -47
CNC[C@@H]1Oc2c(NC(=O)C3CCOCC3)cccc2C(=O)N([C@H](C)CO)C[C@H]1C	none
CCC(=O)N1C[C@@H](C)[C@@H](OC)CN(C)C(=O)c2ccc(NC(=O)c3ccno3)cc2OC[C@@H]1C	none
COCC(=O)N1CCC2(CC1)CN(Cc1cccc(Cl)c1)[C@H](CO)c1[nH]c3cc(OC)ccc3c12	none
N#Cc1ccc(-c2ccc(C3[C@@H]4CN(Cc5ccccc5F)C[C@H]3N4)cc2)cc1 (some centres not stated)	DUX4 inh -43.6!
CN(C)C(=O)c1ccc(-c2ccc(C3[C@@H]4CN(Cc5cccnc5)C[C@H]3N4)cc2)cc1 (some centres not stated)	none
O=C(c1ccccn1)N1C[C@H]2[C@@H](c3ccccc31)[C@@H](CO)N2C(=O)C1CCOCC1	none
O=C(c1ccccc1)N1CC[C@H]2[C@H](CO)Nc3ccc(C#Cc4cccc(F)c4)cc3[C@H]21	none
COc1ccccc1S(=O)(=O)N1C[C@@H]2N[C@H](C1)C2c1ccc(-c2ccccc2C)cc1 (some centres not stated)	DUX4 inh -42!
COCCNC(=O)C[C@@H]1C[C@H]2c3cc(NC(=O)Nc4ccccc4F)ccc3O[C@H]2[C@H](CO)O1	none
